Among the data in PubChem BioAssay (NCI) are growth values, retold here.

Structures are written as SMILES. About 83,000 compounds went through this panel and 20% of them were active in at least one assay; those are over-represented in the sample as a whole.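 Treatment: one concentration, 48 hours, 96-well format. Scoring: percent growth, with anything below 10 considered active.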 A number with no mark means an inactive call. Active and inactive are the calls of the source.

Test systems include DU-145 prostate; K-562 leukemia; MALME-3M melanoma; MDA-MB-231 breast; RXF 393 renal; SF-268 CNS; SF-295 CNS; SF-539 CNS; UACC-257 melanoma; M14 melanoma; HCT-15 colon; HT29 colon; SNB-75 CNS; SNB-19 CNS; U251 CNS; PC-3 prostate; SK-MEL-5 melanoma; UACC-62 melanoma; LOX IMVI melanoma; SK-MEL-28 melanoma.
What all share (experiment): NCI-60 one-dose screen, 48 h (100 = growth as untreated, 0 = no growth, -100 = all killed)
What all share (settings): 10 µM unless noted

With `CC1(C)C=Cc2cc(/C(N)=N/C(N)=N/c3nc4ccccc4s3)ccc2O1`, the growth was 94.9% in the test on DU-145 prostate; 57.6% in the test on K-562 leukemia; 104% in the test on MALME-3M melanoma; 77.5% in the test with MDA-MB-231 breast; 103% with RXF 393 renal; 93.2% in the test with SF-268 CNS. Besides, the growth in the test with SF-295 CNS was 81.6%; in the test on SF-539 CNS, 97.3%; in the test with UACC-257 melanoma it was 104%; with M14 melanoma, 103%; in the test with HCT-15 colon, 57.7%; with HT29 colon it was 95.1%. For the same compound, the growth in the test with SNB-75 CNS is 101%; in the test with SNB-19 CNS, 96.6%; in the test with U251 CNS, 89.8%; in the test with PC-3 prostate it was 34.7%; with SK-MEL-5 melanoma, 87.9%; in the test on UACC-62 melanoma, 96.7%. In addition, the growth in the test on LOX IMVI melanoma is -56.3% (active); in the test on SK-MEL-28 melanoma, 108%.
With `CC[C@H](CC[C@@H](C)[C@H]1CC[C@H]2[C@@H]3CC(=O)C4=CC(=O)/C(=C/c5ccc([N+](=O)[O-])cc5)C[C@]4(C)[C@H]3CC[C@]12C)C(C)C`, the growth is 104% with DU-145 prostate; 81.4% with K-562 leukemia; 101% in the test on MALME-3M melanoma; 98.2% in the test on MDA-MB-231 breast; 120% with RXF 393 renal; 108% with SF-268 CNS. The growth with SF-295 CNS is 97.1%; in the test with SF-539 CNS, 97.3%; with UACC-257 melanoma it was 110%; in the test on M14 melanoma, 89.7%; in the test with HCT-15 colon it was 96.9%; with HT29 colon, 104%. In addition, the growth in the test on SNB-75 CNS was 96.1%; with SNB-19 CNS, 102%; in the test with U251 CNS it was 100%; in the test on PC-3 prostate, 94.8%; in the test with SK-MEL-5 melanoma, 96.7%; with UACC-62 melanoma it was 90.2%. For the same compound, the growth was 107% in the test on LOX IMVI melanoma and 104% in the test on SK-MEL-28 melanoma.
For `O=C(CCCCCCN1CC(=O)N2[C@@H](c3cccs3)c3[nH]c4ccccc4c3C[C@H]2C1=O)NO`, the growth is 90.2% in the test on DU-145 prostate; 64.7% with K-562 leukemia; 27.2% with MALME-3M melanoma; 93.7% in the test with MDA-MB-231 breast; 89.3% in the test on RXF 393 renal; 101% in the test with SF-268 CNS. Moreover, the growth was 96.9% in the test on SF-295 CNS; 73.8% in the test on SF-539 CNS; 66.9% in the test with UACC-257 melanoma; 84.3% in the test with M14 melanoma; 96.1% in the test on HCT-15 colon; 78.9% in the test on HT29 colon. The growth in the test on SNB-75 CNS is 73%; in the test on SNB-19 CNS it was 78.1%; in the test with U251 CNS, 76.5%; in the test on PC-3 prostate, 86.2%; in the test on SK-MEL-5 melanoma, 74.8%; in the test on UACC-62 melanoma it was 5.39% (active). Besides, the growth is 68.4% in the test with LOX IMVI melanoma and 70.2% with SK-MEL-28 melanoma.
Consider `N#Cc1c(-c2ccc(F)cc2)cc(-c2c[nH]c3ccccc23)nc1-c1c[nH]c2ccccc12`, for which the growth is 106% in the test with DU-145 prostate; 105% with K-562 leukemia; 102% with MALME-3M melanoma; 102% in the test on MDA-MB-231 breast; 112% with RXF 393 renal; 101% with SF-268 CNS. For the same compound, the growth in the test with SF-295 CNS was 103%; with SF-539 CNS it was 100%; with UACC-257 melanoma it was 107%; in the test with M14 melanoma it was 97.4%; in the test on HCT-15 colon, 99.6%; in the test on HT29 colon, 110%. Moreover, the growth in the test with SNB-75 CNS is 98.6%; in the test with SNB-19 CNS it was 102%; in the test on U251 CNS, 94.9%; in the test with PC-3 prostate it was 103%; in the test with SK-MEL-5 melanoma, 100%; with UACC-62 melanoma it was 98.3%. Moreover, the growth in the test with LOX IMVI melanoma and in the test on SK-MEL-28 melanoma was 107% in each case.
`O=C(CSc1nc2ccccc2c(=O)n1-c1ccc(Cl)c(Cl)c1)Nc1ccc(S(=O)(=O)Nc2ccc(Cl)nn2)cc1`: the growth with DU-145 prostate is 101%; with K-562 leukemia it was 96.5%; in the test with MALME-3M melanoma, 98.5%; in the test on MDA-MB-231 breast, 90.8%; in the test with RXF 393 renal, 88.1%; in the test on SF-268 CNS, 100%. For the same compound, the growth in the test on SF-295 CNS was 101%; in the test with SF-539 CNS it was 90.7%; with UACC-257 melanoma it was 93.5%; in the test on M14 melanoma, 86.2%; in the test on HCT-15 colon it was 99.5%; with HT29 colon, 96.6%. Moreover, the growth in the test on SNB-75 CNS was 68.8%; with SNB-19 CNS, 96.3%; with U251 CNS, 91.6%; with PC-3 prostate, 92.3%; in the test on SK-MEL-5 melanoma, 100%; in the test with UACC-62 melanoma it was 85%. Further, the figures for the growth in the test with LOX IMVI melanoma and in the test with SK-MEL-28 melanoma were 97.4% and 96.3%, respectively.
As to `O=C(CSc1nnc(-c2cccs2)n1-c1ccccc1)Nc1ccccc1F`, the growth is 102% with DU-145 prostate; 26.6% in the test on K-562 leukemia; 70.2% in the test on MALME-3M melanoma; 86.5% in the test with MDA-MB-231 breast; 90.7% in the test on RXF 393 renal; 93.7% in the test on SF-268 CNS. Also, the growth in the test on SF-295 CNS is 83.2%; in the test with SF-539 CNS it was 87.9%; in the test on UACC-257 melanoma it was 95.3%; in the test with M14 melanoma, 74.7%; in the test on HCT-15 colon, 52.7%; in the test with HT29 colon, 75.1%. For the same compound, the growth is 84.4% in the test on SNB-75 CNS; 83.2% with SNB-19 CNS; 89.3% in the test with U251 CNS; 93.3% in the test on PC-3 prostate; 91.2% in the test on SK-MEL-5 melanoma; 57.7% in the test on UACC-62 melanoma. Moreover, the growth with LOX IMVI melanoma was 78.9%; in the test on SK-MEL-28 melanoma, 81.1%.
With `Cc1ccc(-c2nc(SCC(=O)c3ccccc3)nc(Nc3ccc(S(N)(=O)=O)cc3)c2C#N)cc1`, the growth is 60.7% in the test on DU-145 prostate; 70.1% in the test on K-562 leukemia; 33.6% with MALME-3M melanoma; 33% in the test on MDA-MB-231 breast; 51.7% in the test with RXF 393 renal; 76.7% with SF-268 CNS. The growth in the test on SF-295 CNS is 36.7%; with SF-539 CNS, 18.3%; in the test on UACC-257 melanoma it was 97.4%; with M14 melanoma it was 36.7%; in the test with HCT-15 colon, 72.1%; in the test with HT29 colon it was 92.3%. The growth is 80% in the test with SNB-75 CNS; 77.3% in the test with SNB-19 CNS; 47.4% in the test with U251 CNS; 92.6% in the test on PC-3 prostate; 75.5% with SK-MEL-5 melanoma; 80.3% with UACC-62 melanoma. The growth with LOX IMVI melanoma was 15.4%; in the test with SK-MEL-28 melanoma, 81.1%.
`COc1ccc([C@H]2C(=O)N(c3cc(OC)c(OC)c(OC)c3)[C@@H]2c2ccc(OC)c(O)c2)cc1`: the growth is 16.7% in the test with DU-145 prostate; 9.93% (active) with K-562 leukemia; 67.8% in the test with MALME-3M melanoma; 17.5% in the test on MDA-MB-231 breast; 6.67% (active) with RXF 393 renal; 29.1% in the test with SF-268 CNS. For the same compound, the growth in the test with SF-295 CNS is 18.5%; in the test on SF-539 CNS, -1.89% (active); with UACC-257 melanoma it was 58.1%; with M14 melanoma, 4.54% (active); with HCT-15 colon, 9.51% (active); in the test on HT29 colon it was -3.08% (active). The growth was 40.2% in the test on SNB-75 CNS; 28.3% with SNB-19 CNS; 15.7% with U251 CNS; 20.9% in the test with PC-3 prostate; -23% (active) with SK-MEL-5 melanoma; 33.1% in the test on UACC-62 melanoma. Moreover, the results for the growth in the test on LOX IMVI melanoma and in the test with SK-MEL-28 melanoma were 13.1% and 63.7%, respectively.
